Data reported in the supplement of paper PMC4894684.
Structures can show the parent of a compound that is named as a salt. ± gives the standard deviation of the averaged measurements.

Tested on: Toxoplasma gondii RH (in HFF)
Assay: parasite growth relative to the screen mean (all compounds = 100%); higher = less inhibition of parasite growth
Conditions: 5 µM; 72 h; oxygen 21 %
In short: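 Growth values are relative to the mean of the whole screen and averaged over duplicate screens, with all compounds together set to 100%. Parasites (RH β-Gal–GFP Toxoplasma, MOI 1:5) were added within 2 h of pinning compounds at 5 µM final onto confluent human foreskin fibroblasts and grown 72 h at 21% O2. Parasite number came from CPRG β-Gal readings against in-plate standard curves.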

Compound | parasite growth [%]
CC#CCOC(=O)c1c(C)nc2sc3c(c2c1N)CCC(O)C3 (stereo unspecified) | 117.8 ± 0.28
CN(Cc1cnc2nc(N)nc(N)c2n1)c1ccc(C(=O)N[C@@H](CCC(=O)O)C(=O)O)cc1 [Methotrexate] | 161 ± 27
Cc1ccc(Sc2cncc3sc(C(N)=O)cc23)cc1 | 148 ± 2.4
N#C/C(=C\c1ccc(O)c(O)c1)C(=O)Nc1ccccc1 | 141 ± 23
O=C(OCCN1CCCCC1)c1c[nH]c2ccccc12 | 113 ± 7.7
Cc1[nH]c(/C=C2\C(=O)Nc3ccccc32)c(C)c1CCC(=O)O | 102 ± 8.8
O=C(O)CCC/C=C\C[C@@H]1CO[C@H](C(F)(F)F)O[C@@H]1c1ccccc1O | 102 ± 25
Cc1cc(C)cc(C(=O)N(C)[C@H](Cc2ccc(-c3ccccc3)cc2)C(=O)N[C@@H](Cc2c[nH]c3ccccc23)C(=O)O)c1 | 146 ± 20
CN1c2cc3c(cc2N=C(c2ccc(C(=O)O)cc2)c2ccccc21)C(C)(C)CCC3(C)C | 61.4 ± 34
COc1ccccc1N1CCN(CCN2C(=O)c3ccccc3C(C)(C)C2=O)CC1 [ARC 239 dihydrochloride] | 108 ± 47
N=C(N)S/C=C\C(=O)O [ZAPA sulphate] | 106 ± 28
CCCCn1c(=O)c2[nH]c(C34CC5CC(CC3C5)C4)nc2n(CCCO)c1=O | 101 ± 16
CN(C(=O)c1c(O)c2ccccc2n(C)c1=O)c1ccccc1 [Linomide] | 135 ± 4.5
O=C(NCCO[N+](=O)[O-])c1cccnc1 [Nicorandil] | 109 ± 12
COc1ccc2c(c1)c(CC(=O)N1CCOCC1)c(C)n2C(=O)c1ccc(Cl)cc1 | 133 ± 23
NC(=O)N1c2ccccc2CC(O)c2ccccc21 (stereo unspecified) [Licarbazepine] | 122 ± 9.9
